DT40 TDP1 CPT – growth inhibition of DT40 Tdp1-/-;hTDP1 cells with camptothecin (screen for TDP1 inhibitors). chicken DT40 Tdp1-/-;hTDP1 cells + 20 nM CPT, ATP luminescence, 48 h. Potency, µM (series often up to 46.2 µM), for inactives: top-dose activity change, negative = growth inhibition, most hits filed as inhibitors. actives 12% (n = 420,000); further: potency means the concentration at half of the fitted maximal effect; nearly all actives have a fitted effect of over 55% in size
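Chicken DT40 Tdp1-/- cells stably complemented with human TDP1 were seeded at 400 cells/well in medium containing 20 nM camptothecin, exposed to pin-transferred compounds, and grown at 37 °C for at least 48 hr. Viability was read as ATP luminescence.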
IL1B secr inh – blocks inflammasome-driven IL-1 beta release; actives 4.7% (n = 360,000); activity change, % at 57.5 µM; AID 743279; THP-1 LPS/ATP IL-1B secretion, AlphaLISA, 16 h; stronger effect = lower value; in the data active means activity change below about -50%; inconclusive means mostly about -30% to -49%
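THP-1 cells pretreated 1 hr with compounds (up to 57.5 uM final), then stimulated with LPS (250 ng/mL final) plus ATP (1.25 mM final); secreted IL-1B measured by AlphaLISA after 16 hr, decreased signal indicating inhibition.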
ELG1 DNA repair – inhibitors of ELG1-dependent DNA repair in HEK293T cells | actives 2.3% (n = 330,000) | HEK293T ELG1-luciferase reporter, luminescence, 16 h; DNA damage induced by 5-fluorouridine | Potency, µM (series often up to 46.1 µM), for inactives: at the highest dose activity change, negative = inhibition, hits mostly inhibitors; further: potency means the concentration at half of the fitted maximal effect; nearly all actives have a fitted effect of over 55% in size
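HEK293T cells expressing luciferase-tagged ELG1 (2,000/well) received 5-Fluorouridine plus compound or DMSO for 16 hr at 37 °C. Luciferase was read by ONE-Glo luminescence after 30 min at room temperature.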
TDP1 block – TDP1 (human) enzyme inhibition. actives 0.28% (n = 350,000). Potency, µM (top dose mostly 130 µM), inactives show at the highest dose activity change, negative = inhibition, hits mostly inhibitors. AID 485290. recombinant TDP1, AlphaScreen DNA substrate cleavage. Q9NUW8; further: potency means the concentration at half of the fitted maximal effect; nearly all actives have a fitted effect of over 40% in size
Target sequence (Q9NUW8 whole entry, looked up): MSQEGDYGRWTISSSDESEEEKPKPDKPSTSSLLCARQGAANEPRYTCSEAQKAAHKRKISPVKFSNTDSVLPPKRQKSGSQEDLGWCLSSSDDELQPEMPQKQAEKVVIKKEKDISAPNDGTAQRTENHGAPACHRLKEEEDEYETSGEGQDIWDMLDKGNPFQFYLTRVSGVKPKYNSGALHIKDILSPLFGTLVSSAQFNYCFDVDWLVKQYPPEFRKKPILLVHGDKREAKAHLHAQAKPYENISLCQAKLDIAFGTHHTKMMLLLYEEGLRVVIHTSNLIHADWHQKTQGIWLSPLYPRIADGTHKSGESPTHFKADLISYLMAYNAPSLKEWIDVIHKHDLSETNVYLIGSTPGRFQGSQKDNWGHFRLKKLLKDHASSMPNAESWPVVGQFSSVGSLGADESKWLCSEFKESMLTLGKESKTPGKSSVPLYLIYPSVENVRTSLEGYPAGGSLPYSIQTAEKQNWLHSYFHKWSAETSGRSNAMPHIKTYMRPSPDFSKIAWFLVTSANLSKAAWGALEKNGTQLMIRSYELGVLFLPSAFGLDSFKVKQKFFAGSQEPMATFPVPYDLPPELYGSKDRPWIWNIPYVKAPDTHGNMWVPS
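Steps: enzyme plus compound, 15 min RT; add biotin/phosphotyrosine-FITC oligonucleotide (15 nM final), react 5 min; add donor/acceptor beads (10 ug/ml final), 10 min; read AlphaScreen. Tdp1 at 1 nM final.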
Giardia kill – kills Giardia lamblia. activity change, % at 7.66 µM, hits read low. actives 0.15% (n = 340,000). AID 540267. Giardia lamblia trophozoite viability; in the data active means activity change below about -80%; inconclusive means between about -30% and that limit;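 further: parasites exposed to compound for two days anaerobically before the ATP read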
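ATP-content bioluminescence gauges trophozoite survival. Cells (100/well) receive compound and incubate anaerobically for 48 hrs at 37 deg C; detection reagent follows for 15-30 min at room temperature.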
DT40 TDP1 no CPT – qHTS for Inhibitors of human tyrosyl-DNA phosphodiesterase 1 (TDP1): qHTS in cells in absence of CPT; actives 15% (n = 420,000); Potency, µM (titrated, usually from 46.2 µM), for inactives: at the top dose activity change, negative = growth inhibition, actives largely listed as inhibitors; AID 686978, 2013; DT40 Tdp1-/- hTDP1 cells, no CPT, ATP luminescence, 48 h; further: potency means the concentration at half of the fitted maximal effect; nearly all actives have a fitted effect of over 55% in size
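Camptothecin absent (DMSO only). Human TDP1-complemented DT40 knockout cells, 400 cells/well, 37 °C for minimum 48 hr; ATP measured via CellTiter-Glo, 30 min dark incubation, luminescence.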
The depositor's hits bear a star; ? = inconclusive; · = no result given; ! = not active in a repeat; [ ] = remark or other dose. Sampled rows, rich in hits. Any-hit rate of the full collection: about 19%. Unless noted, the call rests on the fitted dose curve; in most records, active means well fitted curve in the direction sought with a large enough effect; inconclusive means small, poorly fitted or top-dose-only effect, or another doubt; inactive means no such curve, though single readings can be large; an effect the other way counts as inactive or inconclusive. On the % scale 0 is the no-effect control and ±100 the full control effect.

SMILES	DT40 TDP1 CPT	IL1B secr inh	ELG1 DNA repair	TDP1 block	Giardia kill	DT40 TDP1 no CPT
COc1ccc(-c2nc(-c3ccccn3)ncc2S(C)(=O)=O)cc1	4.9%	-12.7	-9.0%	5.9%	-1.8	-1.3%
O=C(CN(C(=O)CCC(=O)Nc1ccccn1)c1ccc2c(c1)OCO2)NCc1ccc(F)cc1	-0.8%	1.0	-4.6%	-13.3%	-18.6	-24.2%
COC(=O)c1cccc(NS(=O)(=O)c2ccc(OC)cc2)c1C	5.17µM*	33.4	?	-2.5%	5.5	6.51µM*
Cn1c(=O)cc(SCC(=O)NCCCN2CCOCC2)c2ccccc21	0.4%	-19.9	?	5.2%	-22.9	-12.3%
CCOc1ccc2nc(NCCNC(=S)NCCCN(C)C)c(C#N)cc2c1	?	·	-2.5%	-4.9%	-8.5	25.9µM*
O=[N+]([O-])c1ccccc1N/N=C/c1c[nH]c2ccccc12	?	-20.6	?	12.4%	-6.0	?
C[n+]1c(/C=C/c2ccc(N)cc2)sc2ccccc21	17.8µM*	·	·	·	·	?
CCc1nnc(SCC(=O)Nc2ccccc2Cl)nc1CC	16.4µM*!	-7.8	0.0%	0.0%	5.4	?
CCN(CC(=O)Nc1cc(Cl)ccc1C)C(=O)COc1cccc2c1OC(C)(C)C2	?	-15.7	-2.9%	1.4%	-19.1	?
CC1CN(Cc2cc(=O)oc3cc(O)ccc23)CC(C)O1 (centres undefined)	13.9%	37.2	4.6%	21.4%	4.7	3.8%
CN(Cc1ccccc1)C(=O)c1ncn(Cc2ccccc2)c1C(=O)N(C)Cc1ccccc1	?	-3.3	?	-0.4%	4.6	18.4µM*
CCOC(=O)c1c(C)n(C)c2ccc(OCC(O)Cn3c(C)nc4ccccc43)cc12 (centres undefined)	?	-53.5*	11.6µM*	10.3%	1.2	18.4µM*
O=C(c1cc2ccccc2o1)N1CCN=C1SCc1cccnc1	-22.7%	-58.2*	-11.1%	0.0%	17.8	-25.7%
O=C(Nc1cccc(Cl)c1)C1CCN(c2nc3ccccc3nc2C(F)(F)F)CC1	?	·	·	5.3%	·	20.6µM*
CC(CC(=O)N1CCN(c2cccc(Cl)c2)CC1)S(=O)(=O)c1ccc2c(c1)NC(=O)CO2 (centres undefined)	4.11µM*	-13.7	?	3.1%	-15.0	2.31µM*
O=C(Cc1nc(-c2ccc([N+](=O)[O-])cc2)cs1)Nc1ccccc1	22.4µM*	-24.4	?	1.1%	-14.9	15.8µM*
O=C(Nc1ccsc1C(=O)O)c1ccc(Cl)cc1	4.8%	16.8	?	·	-6.6	?
CC(C)(C)NC(=S)NC(=O)C12CC3CCC(CC(C3)C1)C2	?	-3.4	14.2%	5.6%	-1.2	?
CCCOc1ccc(C(=O)Nc2cc3nn(-c4ccc(CC)cc4)nc3cc2C)cc1	0.0%	·	·	-0.6%	·	-23.5%
O=S(=O)(c1ccccc1)c1nc(-c2ccc(F)cc2)oc1N1CCCCCC1	18.4µM*	·	·	1.1%	·	14.6µM*
CCOc1ccccc1OCCCC(=O)Nc1nc2ccccc2[nH]1	-3.0%	-1.8	?	2.6%	-0.3	-13.9%
O=C(CSc1nc(=O)n(Cc2ccco2)c2c1CCC2)Nc1ccccc1C(F)(F)F	?	·	·	-2.6%	·	?
FC(F)(F)c1cc(CN2CCCC3(CCNCC3)C2)cc(C(F)(F)F)c1	?	·	·	·	·	18.4µM*
COc1ccc(C(=O)N(c2ccc(OC)cc2)S(=O)(=O)c2cccs2)cc1	?	24.5	0.7%	-2.8%	-6.7	?
O=C(c1ccc(-c2nnc(-c3ccccc3)o2)cc1)N1CCCCCC1	10µM*	-6.0	?	7.3%	8.7	17.8µM*
SMILES	DT40 TDP1 CPT	IL1B secr inh	ELG1 DNA repair	TDP1 block	Giardia kill	DT40 TDP1 no CPT
Cc1cc(C)n(-c2ccc(NC(=O)C3CCCCN3C(=O)c3cc(C)oc3C)cc2)n1 (centres undefined)	14.6µM*	-6.9	-5.4%	3.9%	8.8	?
COc1ccccc1NC(=O)c1c(N=Cc2cccc([N+](=O)[O-])c2)cnn1C	4.4%	·	-17.7%	2.7%	7.9	-26.9%
CCOC(=O)c1c(NC(=O)CN2CCCCC2)sc(C)c1C	?	7.1	-5.6%	2.5%	-18.4	?
CSc1ccc(CN2CCC(n3nccc3NC(=O)CCCc3ccccc3)CC2)cc1	23.1µM*	?	-15.8%	6.3%	42.1	?
Cc1cnc(C)c(-c2cccc3c2OC(CNC(=O)C2(c4ccc(Cl)cc4)CC2)C3)n1 (centres undefined)	-13.8%[9.04 µM]	·	·	·	·	20.6µM*
COc1cc2c(cc1OC)C(c1ccc(-c3ccc(Cl)cc3Cl)o1)=NCC2	1.16µM*	?	?	5.3%	-2.3	0.92µM*
Cn1c(NC(=O)C(C)(C)Oc2ccc(Cl)cc2)cc(=O)n(C)c1=O	16.4µM*	26.2	-3.0%	4.1%	-5.0	?
Cc1[nH]c2ccccc2c1/C=N/Nc1ccc([N+](=O)[O-])cc1S(=O)(=O)Nc1ccc(Cl)cc1	20.6µM*	1.4	?	2.0%	0.0	14.6µM*
Cc1cc(C(=O)COC(=O)Cc2ccc(Cl)cc2)c(C)n1C	-10.3%	-13.2	19.7%	4.8%	3.2	?
CCOC(=O)C1(C)Oc2ccccc2C(C(=O)OC)=C1C(=O)OC (centres undefined)	?	24.3	-3.9%	-0.6%[56.1 µM]	-24.9	16.4µM*
CCC(=O)NC(c1cccs1)c1cc(Cl)c2ccccc2c1O (centres undefined)	·	·	?	-0.3%	-2.1	·
CCc1ccc(NC(=O)CCn2cnc3ccccc3c2=O)cc1	-3.9%	·	·	-14.3%	·	-20.0%
N/C(=N\OC(=O)/C=C/c1ccccc1)c1ccccn1	-0.1%	-26.1	?	8.1%	-13.5	-24.2%
O=C(COc1ccc([N+](=O)[O-])cc1)N(Cc1cccs1)C1CCS(=O)(=O)C1 (centres undefined)	-29.7%	6.6	-16.2%	2.0%	4.0	4.5%
COc1ccccc1CCNc1ncnc2nc[nH]c12	?	·	·	0.6%	7.1	?
CNc1[nH]c(=O)[nH]c(=O)c1N=Nc1cc(Cl)ccc1Cl	-13.6%	11.8	·	·	-10.1	-23.5%
COc1ccc(C(=O)NCCNc2nc3ccc(C)cc3cc2C#N)cc1	-13.3%	-6.6	1.6%	·	-11.1	?

Bioassay records: PubChem BioAssay, National Center for Advancing Translational Sciences (NCATS)
